Experimental findings from PubChem BioAssay are described below.

Activity calls are given as the source filed them.

Assay [1] deals with Human papillomavirus type 1a protein E7 (residues 44-93). The experiment in a line: small molecules binding HPV E7 44-93 – biochemical, small-molecule microarray, residues 44-93, 635 nm fluorescence, primary screen (AID 1108).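 Note: E7 fragment applied at 1 µg/mL in TBST for 1 h at 4 C; score combines spot fluorescence with its signal to noise ratio.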 The note with it: fluorescence 635 nm, higher = more signal.
Assay [2] can be described thus: hepatitis C replication reporter changes, two-sided – Huh7 cells, luciferase reporter, HCV replication inhibitor project, primary screen (AID 1109).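 Note: huh7 hepatoma cells harbouring a luciferase neomycin HCV replicon reporter; luciferase luminescence as measure of HCV replicon replication; test concentration not given here.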 To be noted: Huh7 HCV replicon luciferase reporter, 48 h; higher = more signal. (A reporter such as luciferase makes a cellular process visible.)
Assay [3] has as its target Left-right determination factor 2 (Homo sapiens) (UniProt O00292). The experiment in a line: small molecules binding LEFTY2 protein – biochemical, small-molecule microarray, 635 nm fluorescence scan, primary screen (AID 1110). To be noted: higher = more signal.
The target in assay [4] is Calmodulin-1 (Homo sapiens) (UniProt P0DP23). Kind of assay: small molecules binding calmodulin-1 with EGTA – biochemical, small-molecule microarray, Cy5-labelled CALM1, profiling panel (AID 1111).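 Note: labelled calmodulin applied in Tris saline Tween buffer holding calcium plus EGTA and DTT.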 To be noted: Cy5-CALM1 binding fluorescence, higher = more signal.
Assay [5] has the same target. The experiment in a line: small molecules binding Ca-loaded calmodulin-1 – biochemical, small-molecule microarray, Cy5-labelled CALM1, plus calcium, artefact control for SMM control-protein annotation, profiling panel (AID 1112).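 Note: score merges spot fluorescence with signal to noise from triplicate slides.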 The note with it: Cy5-CALM1 binding fluorescence, higher = more signal.
Assay [6] is described as follows: probe aWnt5a binding to arrayed compounds – biochemical, biotinylated probe, 635/667 nm fluorescence, primary screen (AID 1113).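 Note: score merges 667 nm fluorescence intensity with signal-to-noise per printed feature.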 To be noted: small-molecule microarray, higher = more signal.
Assay [7] is described as follows: probe aShh binding to arrayed compounds – biochemical, biotinylated probe, 635/667 nm fluorescence, primary screen (AID 1114).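 Note: probe is biotin-labelled aShh protein from a stem cell growth factor screen; measures binding of labelled protein to compounds printed on the slide; score merges feature fluorescence at 667 nm with signal-to-noise.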 The note with it: small-molecule microarray, higher = more signal.
Assay [8] can be described thus: probe aNog binding to arrayed compounds – biochemical, biotinylated probe, 635/667 nm fluorescence, primary screen (AID 1115).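 Note: probe is biotinylated aNog protein used at 0.15 µg/mL for 1 h at 4 C; z-score combines 667 nm fluorescence of each spot with its signal to noise.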 The note with it: small-molecule microarray, higher = more signal.
In assay [9] the target is Torsin-1A-interacting protein 1 (Homo sapiens) (UniProt Q5JTV8). The experiment in a line: compound microarray binding of lysate hLAP1 – cell lysate, small-molecule microarray, COS7 lysate, 635/667 nm fluorescence, primary screen (AID 1116). The note with it: 635 nm fluorescence, higher = more signal.
For assay [10], the target named is Alpha-bungarotoxin (Bungarus multicinctus) (UniProt P60615). Kind of assay: compounds binding labelled alpha-BTX control protein – biochemical, small-molecule microarray, Alexa647 label, 635/667 nm fluorescence, artefact control for SMM control protein annotation, profiling panel (AID 1117). To be noted: alpha-BTX-A647 binding fluorescence, higher = more signal.
Assay [11] addresses Albumin (Bos taurus) (UniProt P02769). The experiment in a line: compounds binding labelled BSA control protein – biochemical, small-molecule microarray, Alexa647 label, 635/667 nm fluorescence, artefact control for SMM control protein annotation, profiling panel (AID 1118).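 Note: score merges 667 nm emission intensity and signal-to-noise per printed compound spot.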 To be noted: BSA-A647 binding, fluorescence 635 nm, higher = more signal.
Assay [12] can be described thus: probe aXIP binding to arrayed compounds – biochemical, NeuroSMM set, 635/667 nm fluorescence, primary screen (AID 1119).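 Note: probe is the protein aXip251-270 applied at 1 µg/mL to compound-printed slides; binding of probe to printed compounds measured as 667 nm fluorescence plus signal to noise.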 The note with it: small-molecule microarray, higher = more signal, called active from +8 up or from −8 down.
The nature of assay [13]: probe aNOTCH3 binding on compound microarray – biochemical, small-molecule microarray, 635/667 nm fluorescence, primary screen (AID 1120).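 Note: probe is a biotin-tagged antibody raised against NOTCH3 rather than NOTCH3 protein; score merges spot fluorescence near 667 nm with spot signal to noise.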 The note with it: higher = more signal.
Assay [14] is described as follows: probe aNOTCH2 binding on compound microarray – biochemical, small-molecule microarray, 635/667 nm fluorescence, primary screen (AID 1121).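 Note: score merges feature fluorescence read at 667 nm with its signal to noise.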 The note with it: higher = more signal.
Assay [15] has as its target Carbonic anhydrase 2 (Homo sapiens) (UniProt P00918). Kind of assay: compounds binding carbonic anhydrase 2 – biochemical, small-molecule microarray, Alexa647-labelled CAII, profiling panel (AID 1122). The note with it: CAII-A647 binding fluorescence, higher = more signal.
A short description of assay [16]: COS7 lysate on small-molecule microarray, probe aHis, 635 nm (AID 1123).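 Note: z-score combines 667nm fluorescence intensity with signal-to-noise per printed compound spot.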 The note with it: COS7 cell lysate, fluorescence, higher = more signal.
Assay [17] is described as follows: probe aLAP1 signal on lysate-treated microarray – cell lysate, small-molecule microarray, COS7 lysate, primary screen (AID 1124).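 Note: lysate comes from COS7 cells expressing LAP1 and is applied at 0.3 µg/mL; score merges spot fluorescence near 667 nm with signal-to-noise over triplicate slides.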 The note with it: probe aLAP1, fluorescence, higher = more signal.
The test system of assay [18] is Sam68 (KHDRBS1). The experiment in a line: compounds binding KHDRBS1 protein – biochemical, small-molecule microarray, 635 nm fluorescence, primary screen (AID 1125).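 Note: score merges 667 nm channel intensity with signal to noise over triplicate slides.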 To be noted: higher = more signal.
For assay [19], the system named is Chordin-like protein 2 (CHRDL2). The experiment in a line: compounds binding chordin-like 2 – biochemical, small-molecule microarray, 635 nm fluorescence, primary screen (AID 1126).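 Note: printed compound slides probed with Chrdl2 protein at 4 µg/mL for 1 h at 4 C; score merges 667 nm emission intensity with signal to noise over three replicate slides.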 To be noted: fluorescence 635 nm, higher = more signal.
The target in assay [20] is Concanavalin-A (Canavalia ensiformis) (UniProt P02866). Kind of assay: compounds binding concanavalin A lectin – biochemical, small-molecule microarray, Alexa647 label, 635 nm, artefact control for SMM control protein annotation, primary screen (AID 1127).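 Note: z combines 667 nm emission intensity with signal-to-noise across three replicate slides.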 To be noted: ConA-A647 binding fluorescence, higher = more signal.
Sequence of Concanavalin-A (Canavalia ensiformis) (P02866 whole entry, looked up): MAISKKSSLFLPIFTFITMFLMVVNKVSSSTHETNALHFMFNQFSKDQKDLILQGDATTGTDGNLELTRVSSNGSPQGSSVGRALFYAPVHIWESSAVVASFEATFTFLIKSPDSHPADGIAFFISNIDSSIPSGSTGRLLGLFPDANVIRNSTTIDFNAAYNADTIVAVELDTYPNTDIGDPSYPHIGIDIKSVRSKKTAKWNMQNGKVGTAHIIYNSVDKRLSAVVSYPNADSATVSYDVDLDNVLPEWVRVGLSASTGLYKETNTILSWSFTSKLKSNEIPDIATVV

Sequence of Torsin-1A-interacting protein 1 (Homo sapiens) (Q5JTV8 whole entry, looked up): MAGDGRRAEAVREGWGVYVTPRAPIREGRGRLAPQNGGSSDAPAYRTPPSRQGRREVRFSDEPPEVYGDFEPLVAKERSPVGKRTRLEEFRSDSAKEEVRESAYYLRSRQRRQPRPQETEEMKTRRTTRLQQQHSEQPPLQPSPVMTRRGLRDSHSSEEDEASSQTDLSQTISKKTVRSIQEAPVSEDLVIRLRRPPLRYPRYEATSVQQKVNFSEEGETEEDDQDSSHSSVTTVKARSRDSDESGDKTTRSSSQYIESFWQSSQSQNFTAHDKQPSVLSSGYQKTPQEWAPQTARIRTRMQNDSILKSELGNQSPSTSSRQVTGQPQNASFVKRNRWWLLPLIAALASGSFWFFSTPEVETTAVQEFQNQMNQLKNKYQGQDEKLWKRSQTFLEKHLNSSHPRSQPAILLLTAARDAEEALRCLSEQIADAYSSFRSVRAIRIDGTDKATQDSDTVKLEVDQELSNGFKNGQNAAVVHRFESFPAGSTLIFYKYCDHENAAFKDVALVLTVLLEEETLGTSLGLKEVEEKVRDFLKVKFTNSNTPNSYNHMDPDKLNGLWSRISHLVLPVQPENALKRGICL
Sequence of Left-right determination factor 2 (Homo sapiens) (O00292 whole entry, looked up): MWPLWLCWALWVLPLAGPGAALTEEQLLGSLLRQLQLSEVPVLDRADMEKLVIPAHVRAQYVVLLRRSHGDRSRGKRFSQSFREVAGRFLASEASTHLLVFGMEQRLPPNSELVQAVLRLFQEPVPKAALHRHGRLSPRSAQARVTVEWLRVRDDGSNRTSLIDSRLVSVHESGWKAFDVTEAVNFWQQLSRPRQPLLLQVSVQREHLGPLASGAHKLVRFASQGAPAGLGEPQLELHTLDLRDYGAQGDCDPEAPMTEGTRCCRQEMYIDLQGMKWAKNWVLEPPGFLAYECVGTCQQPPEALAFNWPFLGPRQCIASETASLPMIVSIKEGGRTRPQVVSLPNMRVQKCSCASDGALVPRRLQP
Sequence of Albumin (Bos taurus) (P02769 whole entry, looked up): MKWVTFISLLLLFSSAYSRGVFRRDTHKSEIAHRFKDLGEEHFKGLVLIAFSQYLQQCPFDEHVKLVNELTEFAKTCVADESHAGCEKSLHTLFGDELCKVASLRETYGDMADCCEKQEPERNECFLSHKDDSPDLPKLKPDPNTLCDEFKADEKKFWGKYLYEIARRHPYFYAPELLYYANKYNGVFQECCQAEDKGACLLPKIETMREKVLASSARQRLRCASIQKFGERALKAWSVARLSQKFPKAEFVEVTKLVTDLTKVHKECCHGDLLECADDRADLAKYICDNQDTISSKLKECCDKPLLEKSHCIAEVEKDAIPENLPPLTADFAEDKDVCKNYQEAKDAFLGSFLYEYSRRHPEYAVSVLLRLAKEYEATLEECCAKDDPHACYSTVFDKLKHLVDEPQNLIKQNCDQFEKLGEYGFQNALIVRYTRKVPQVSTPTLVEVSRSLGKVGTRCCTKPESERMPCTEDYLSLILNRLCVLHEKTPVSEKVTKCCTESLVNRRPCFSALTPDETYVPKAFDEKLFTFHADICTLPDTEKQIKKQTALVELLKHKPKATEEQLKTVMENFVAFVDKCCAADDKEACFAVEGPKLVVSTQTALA
Sequence of Alpha-bungarotoxin (Bungarus multicinctus) (P60615 whole entry, looked up): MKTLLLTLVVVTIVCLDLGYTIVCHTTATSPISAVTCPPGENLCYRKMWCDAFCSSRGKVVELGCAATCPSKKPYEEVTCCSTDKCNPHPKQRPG

With `[N-]=[N+]=NCc1ccccc1[C@@H]1OC(c2ccc(OCCCO)cc2)=N[C@]1(CCS(=O)(=O)c1ccccc1)C(=O)NCc1ccccc1`, the composite z-score came to 0.512 in [1]; 0.526 in assay [3]; 1.02 in assay [4]; 0.222 in assay [5]; 0.301 in assay [6]; 0.487 in assay [7]. The composite z-score turned out to be 2.12 in assay [8]; 0.142 in [9]; 2.18 in assay [10]; 0.732 in assay [11]; 0.946 in [13]; 0.257 in [14]. In addition, the composite z-score in [15] was 0.694; in assay [16], 1.89; in [17], 1.77; in [18] it was 1.3; in assay [19], 0.518; in [20], 1.11. Moreover, in [2], the z-score is -1.78. The composite Z-score in assay [12] is 0.0035 (inactive).
In the case of `O=C(NCc1ccc(F)cc1)[C@H]1C[C@H]2C(=O)N[C@@H](Cc3ccccc3)C(=O)N2[C@H]1c1ccc(O)cc1`, the composite z-score in assay [1] is 0.335; in assay [3] it was -0.469; in [4], 0.0755; in assay [5], 0.531; in assay [6] it was -0.148; in assay [7], -0.244. Also, the composite z-score in assay [8] is -0.235; in [9] it was 0.33; in assay [10] it was -0.051; in [11] it was -1.22; in assay [13], -0.323; in assay [14], -0.159. Besides, the composite z-score was 0.606 in assay [15]; 1.56 in assay [16]; -0.516 in assay [17]; -0.109 in [18]; 0.371 in [19]; 0.368 in assay [20]. This compound yielded a z-score in assay [2] of -0.522. Also, the composite Z-score in [12] is 0.239 (inactive).
For the compound `O=C1[C@H]2C=C(Br)[C@H](C[C@@H]2c2ccccc2)[C@@]12CO2`, the composite z-score in assay [1] is 0.235; in assay [3], 1.02; in [4], -0.428; in [5] it was -0.441; in assay [6], -0.152; in [7], -0.414. Also, the composite z-score was -0.461 in assay [8]; 0.0974 in assay [9]; 0.0148 in assay [10]; -0.6 in assay [11]; 0.11 in [13]; -0.0817 in assay [14]. In addition, the composite z-score in assay [15] was 0.183; in [16], -0.0697; in assay [17], -0.187; in assay [18] it was 0.383; in assay [19], 0.945; in assay [20], -0.0479. The z-score in assay [2] was -3.33. The composite Z-score in assay [12] is 1.22 (inactive).
Regarding `Cc1ccc(S[C@]2(C(=O)NC3CC3)CC(=O)N(C3Cc4ccccc4C3)[C@@H]2c2ccc(CO)cc2)cc1`, the composite z-score in assay [1] is 1.27; in [3] it was -1.7; in [4], -0.0137; in [5], 0.0662; in assay [6], -0.258; in assay [7], -0.154. Besides, the composite z-score in [8] is 0.354; in [9] it was 0.439; in assay [10] it was -0.441; in assay [11] it was 0.79; in [13] it was -0.161; in [14] it was 0.016. Also, the composite z-score is 0.628 in [15]; 1.81 in assay [16]; 0.845 in assay [17]; 0.963 in assay [18]; -0.759 in [19]; 0.356 in assay [20]. In assay [2], this compound yielded a z-score of -1.08. Moreover, the composite Z-score in [12] is 0.157 (inactive).
Regarding `COC(=O)[C@@]1(Cc2ccc(F)cc2)[C@H]2c3cc(C(=O)N(C)C)n(Cc4ccc(S(C)(=O)=O)cc4)c3C[C@H]2CN1C(=O)c1ccccc1`, the composite z-score in [1] is -0.164; in [3], 0.213; in assay [4], 2.54; in assay [5], 0.497; in [6], -0.0125; in assay [7] it was 0.123. Besides, the composite z-score in [8] was 1.84; in assay [9] it was 2.08; in [10], 0.15; in assay [11] it was 0.653; in [13], -0.142; in [14], 0.151. The composite z-score in [15] was 0.747; in [16], 3.39; in [17] it was 1.04; in assay [18], -0.181; in assay [19] it was -0.0016; in [20] it was 0.518. Moreover, the z-score in assay [2] was -0.328. Besides, the composite Z-score in assay [12] is 0.542 (inactive).
